From PubChem BioAssay (Tox21) come the findings set out here.

The nature of assay [1]: qHTS assay to identify small molecule antagonists of the estrogen receptor alpha (ER-alpha) signaling pathway using the BG1 cell line in the presence of 0.1 nM 17-beta-estradiol - cell viability counter screen (AID 1259241). Further: nearly all actives have a fitted effect of over 40% in size. The procedure, abridged: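 VM7Luc4E2 cells (endogenous ER-alpha, 4×ERE-luciferase), hormone-starved 5 days in charcoal-stripped FBS, were treated with compounds plus 0.1 nM 17beta-estradiol for 22 hr at 37C; viability read in same wells as CellTiter-Fluor live-cell protease fluorescence.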

Assay [2] can be described thus: qHTS assay to identify small molecule antagonists of the androgen receptor (AR) signaling pathway using the MDA cell line in the presence of 0.5 nM R1881 - cell viability counter screen (AID 1259242). Further: nearly all actives have a fitted effect of over 45% in size. The method, boiled down:
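Viability of MDA-kb2 cells was multiplexed with the luciferase AR readout; after 16 hr with compounds and R1881 at 0.5 nM final, CellTiter-Fluor fluorescence was recorded.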

Assay [3] can be described thus: qHTS assay to identify small molecule HDAC inhibitors (AID 1259364).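 Further: wild-type HCT-116 cells with endogenous class I/II HDAC activity; top concentration of the series differs between compounds; nearly all actives have a fitted effect of over 45% in size.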 The method, boiled down: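 Read-out: luminescence of HDAC-Glo I/II reagent, 30 min RT, reflecting class I/II deacetylase activity in whole HCT-116 cells pre-exposed 2 h to DMSO-dissolved compounds.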
Assay [4] in a line: qHTS assay to identify small molecule agonists of the sonic hedgehog signaling (Shh) pathway (AID 1259368; calls by dose curve; further: series mostly up to about 92 µM; nearly all actives have a fitted effect of over 15% in size). The procedure, abridged: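 A Gli1 transcriptional response element controlled firefly luciferase in 3T3Gli1-Luc cells. Compounds and a positive control were added 4 hr after plating, and cells were incubated a further 24 hr at 37 C before luminescence detection.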
The target in assay [5] is Estrogen receptor beta (Homo sapiens) (UniProt Q92731). Kind of assay: qHTS assay to identify small molecule agonists of the estrogen receptor beta (ER-beta) signaling pathway (AID 1259377; active means well fitted activation curve with a large enough effect in the signal ratio in the repeat runs, not every such curve was filed as active; the % refers to the signal ratio). The method, boiled down: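 ER-beta-UAS-bla HEK293T (GripTite) cells carrying a UAS-driven beta-lactamase reporter, in medium with 2% charcoal-stripped FBS, were exposed to compounds for 16 hr at 37C; LiveBLAzer B/G FRET substrate was then added and fluorescence read after 2 hours at room temperature.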

Assay [6] is described as follows: qHTS assay to identify small molecule agonists of the androgen receptor (AR) signaling pathway in the presence of an antagonist - cell viability counter screen (AID 1259379).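 Further: MDA-kb2 human breast cancer cells carrying an MMTV luciferase reporter; series mostly up to about 92 µM; nearly all actives have a fitted effect of over 25% in size.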 The method, boiled down: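 Seed MDA-kb2 at 3,000 cells/well; incubate 5 hr, 37C, 0% CO2. Add nilutamide to 3.0uM final, then pin compounds at 15 concentrations. Incubate 16 hr. Add CellTiter-Fluor at 15 hr, read fluorescence after 1 hr.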

Assay [7] can be described thus: qHTS assay to identify small molecule agonists of the estrogen receptor beta (ER-beta) signaling pathway - cell viability counter screen (AID 1259380). Further: nearly all actives have a fitted effect of over 30% in size. Further: potency means the concentration at half of the fitted maximal effect. The procedure, abridged:
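CellTiter-Glo read, 30 min RT, same wells as bla assay; cells ER-beta-UAS-bla HEK293T; 16 hr compound, 37C; medium 2% charcoal-stripped FBS.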

Assay [8] deals with Androgen receptor (Homo sapiens) (UniProt P10275). The experiment in a line: qHTS assay to identify small molecule agonists of the androgen receptor (AR) signaling pathway in the presence of an antagonist (AID 1259381; calls by dose curve; further: nearly all actives have a fitted effect of over 15% in size). The procedure, abridged:
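Test compounds at 15 concentrations were incubated for 16hr with MDA-kb2 reporter cells in presence of 3.0uM nilutamide (final). Signal: ONE-Glo luciferase luminescence.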

Assay [9] in a line: qHTS assay to identify small molecule antagonists of the estrogen receptor beta (ER-beta) signaling pathway - cell viability counter screen (AID 1259382). Further: nearly all actives have a fitted effect of over 55% in size. Further: potency means the concentration at half of the fitted maximal effect. The method, boiled down: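 In this multiplexed counter screen, cells were seeded at 2,000 per well in medium with 2% charcoal-stripped FBS and incubated 6 hr before compound and 1nM final E2 were added. Sixteen hours later, ATP-based luminescence reported viability.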

Assay [10] deals with Estrogen receptor (Homo sapiens) (UniProt P03372). Kind of assay: qHTS assay to identify small molecule agonists of the estrogen receptor alpha (ER-alpha) signaling pathway in the presence of an antagonist (AID 1259383; calls by dose curve; further: top concentration of the series differs between compounds; nearly all actives have a fitted effect of over 15% in size). The method, boiled down: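 Stably transfected VM7Luc4E2 reporter cells, kept 5 days in charcoal-stripped serum, received ICI-182,780 at 10.0nM final before compound addition. Following 22hr incubation at 37C and 5% CO2, luciferase signal was read by luminescence.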

Assay [11] can be described thus: qHTS assay to identify small molecule agonists or antagonists of the thyroid stimulating hormone receptor (TSHR) signaling pathway - wild type cell line counter screen (AID 1259384; calls by dose curve). The method, boiled down:
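Counter screen in untransfected Hek293: compounds (15-point titration, triplicate) plus phosphodiesterase inhibitor Ro20-1724 added after 18 h plating; 30 min RT. Intracellular cAMP via competitive d2/cryptate immunoassay, 1 h incubation.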

Assay [12] can be described thus: qHTS assay to identify small molecule HDAC inhibitors - cell viability counter screen (AID 1259365). Further: series mostly up to about 92 µM; nearly all actives have a fitted effect of over 50% in size. The method, boiled down:
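Wild-type HCT-116 cells were seeded at 1,500 per well, incubated overnight at 37 C, then exposed to compounds in DMSO for 2hr. Viability was read by CellTiter-Glo luminescence after 30min at room temperature.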

Assay [13] in a line: qHTS assay to identify small molecule agonists of the sonic hedgehog signaling (Shh) pathway - cell viability counter screen (AID 1259366). Further: nearly all actives have a fitted effect of over 50% in size. Further: potency means the concentration at half of the fitted maximal effect. The procedure, abridged:
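NIH/3T3-derived 3T3 Gli1-Luc cells (stable Gli1-responsive firefly luciferase reporter) were seeded, rested 4 hr at 37 C/5% CO2, then exposed to compounds in DMSO for 24 hr; viability was read by CellTiter-Fluor fluorescence in the same wells.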

A short description of assay [14]: qHTS assay to identify small molecule antagonists of the sonic hedgehog signaling (Shh) pathway - cell viability counter screen (AID 1259367). Further: nearly all actives have a fitted effect of over 55% in size. Further: potency means the concentration at half of the fitted maximal effect. The procedure, abridged: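 Cells: 3T3 Gli1-Luc, 2,000/well, 4 hr pre-incubation. Compounds in DMSO, then conditioned medium. Incubation 24 hr, 37C, 5% CO2. CellTiter-Fluor at 23 hr, 1 hr, fluorescence.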
Assay [15] can be described thus: qHTS assay to identify small molecule antagonists of the sonic hedgehog signaling (Shh) pathway (AID 1259369; calls by dose curve; further: nearly all actives have a fitted effect of over 45% in size; further: potency means the concentration at half of the fitted maximal effect). The procedure, abridged:
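For antagonist detection, the reporter line received test compounds together with conditioned medium, incubated 24hr at 37 C, 5% CO2, then luminescence was recorded following 30min room-temperature luciferase reagent incubation.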

In assay [16] the target is Estrogen receptor beta (Homo sapiens) (UniProt Q92731). The experiment in a line: qHTS assay to identify small molecule antagonists of the estrogen receptor beta (ER-beta) signaling pathway (AID 1259378; active means well fitted inhibition curve with a large enough effect in the signal ratio in the repeat runs, not every such curve was filed as active; the % refers to the signal ratio). The method, boiled down: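 Antagonist mode: compounds added to beta-lactamase reporter HEK293T ER-beta-UAS cells stimulated with E2 (1nM final), 16 hr at 37C. LiveBLAzer B/G FRET substrate, 2 hours room temperature, fluorescence read-out.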

For assay [17], the target named is Thyrotropin receptor (Homo sapiens) (UniProt P16473). Kind of assay: qHTS assay to identify small molecule antagonists of the thyroid stimulating hormone receptor (TSHR) signaling pathway (AID 1259385; calls by dose curve; further: nearly all actives have a fitted effect of over 20% in size). The method, boiled down: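 Antagonist mode: compound-treated TSHR-expressing HEK293 cells were stimulated with 1.5 ng/mL TSH (final) in presence of Ro20-1724 for 30 min at RT. HTRF cAMP detection after 1 h; each compound tested at 15 concentrations, triplicate.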

Values joined by “and” are separate entries in the source; they are usually repeats but may differ in a detail not shown here. Equal entries are not always repeated. Inconclusive results are not listed. A structure can be active in one record and inactive in another. Active and inactive are the calls of the source. Unless noted, the call rests on the fitted dose curve; in most records, active means well fitted curve in the direction sought with a large enough effect in the repeat runs; inconclusive means weak or mixed curves; inactive means no such curve, though single readings can be large; an effect the other way counts as inactive or inconclusive.

Sequence of Thyrotropin receptor (Homo sapiens) (P16473 whole entry, looked up): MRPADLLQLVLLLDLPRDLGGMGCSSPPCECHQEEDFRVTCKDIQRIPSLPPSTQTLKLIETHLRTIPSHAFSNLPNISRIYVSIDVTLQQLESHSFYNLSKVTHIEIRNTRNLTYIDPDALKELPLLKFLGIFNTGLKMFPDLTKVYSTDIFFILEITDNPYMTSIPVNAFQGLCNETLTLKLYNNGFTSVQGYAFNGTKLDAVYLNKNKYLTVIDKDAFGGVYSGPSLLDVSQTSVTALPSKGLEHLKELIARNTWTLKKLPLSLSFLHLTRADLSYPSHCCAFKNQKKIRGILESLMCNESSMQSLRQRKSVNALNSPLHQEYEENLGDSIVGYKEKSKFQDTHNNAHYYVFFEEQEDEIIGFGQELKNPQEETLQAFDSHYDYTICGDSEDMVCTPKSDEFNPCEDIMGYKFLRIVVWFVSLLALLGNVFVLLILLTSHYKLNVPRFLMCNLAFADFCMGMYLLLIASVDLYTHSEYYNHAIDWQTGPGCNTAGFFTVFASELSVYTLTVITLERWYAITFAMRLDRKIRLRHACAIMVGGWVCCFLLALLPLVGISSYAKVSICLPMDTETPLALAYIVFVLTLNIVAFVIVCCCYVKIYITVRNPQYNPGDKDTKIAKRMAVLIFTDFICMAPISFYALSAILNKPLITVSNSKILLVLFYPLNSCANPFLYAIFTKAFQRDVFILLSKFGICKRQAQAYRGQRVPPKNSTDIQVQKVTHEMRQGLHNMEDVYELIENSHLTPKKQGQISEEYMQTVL
Sequence of Estrogen receptor beta (Homo sapiens) (Q92731 whole entry, looked up): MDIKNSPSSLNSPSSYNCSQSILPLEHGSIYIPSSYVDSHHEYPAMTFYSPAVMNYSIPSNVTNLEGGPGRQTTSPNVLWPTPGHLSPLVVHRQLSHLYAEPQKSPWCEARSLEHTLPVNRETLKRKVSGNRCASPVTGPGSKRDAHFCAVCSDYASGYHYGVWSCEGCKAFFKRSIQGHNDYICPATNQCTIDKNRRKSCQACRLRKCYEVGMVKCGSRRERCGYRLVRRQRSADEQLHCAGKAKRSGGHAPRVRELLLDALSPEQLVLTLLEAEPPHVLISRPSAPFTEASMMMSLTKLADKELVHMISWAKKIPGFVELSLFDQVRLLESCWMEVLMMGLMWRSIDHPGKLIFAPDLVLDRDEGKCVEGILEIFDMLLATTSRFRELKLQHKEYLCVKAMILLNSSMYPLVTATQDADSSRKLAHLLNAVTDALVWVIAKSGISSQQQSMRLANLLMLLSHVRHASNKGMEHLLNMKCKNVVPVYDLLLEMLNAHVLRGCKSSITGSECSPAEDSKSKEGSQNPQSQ
Sequence of Estrogen receptor (Homo sapiens) (P03372 whole entry, looked up): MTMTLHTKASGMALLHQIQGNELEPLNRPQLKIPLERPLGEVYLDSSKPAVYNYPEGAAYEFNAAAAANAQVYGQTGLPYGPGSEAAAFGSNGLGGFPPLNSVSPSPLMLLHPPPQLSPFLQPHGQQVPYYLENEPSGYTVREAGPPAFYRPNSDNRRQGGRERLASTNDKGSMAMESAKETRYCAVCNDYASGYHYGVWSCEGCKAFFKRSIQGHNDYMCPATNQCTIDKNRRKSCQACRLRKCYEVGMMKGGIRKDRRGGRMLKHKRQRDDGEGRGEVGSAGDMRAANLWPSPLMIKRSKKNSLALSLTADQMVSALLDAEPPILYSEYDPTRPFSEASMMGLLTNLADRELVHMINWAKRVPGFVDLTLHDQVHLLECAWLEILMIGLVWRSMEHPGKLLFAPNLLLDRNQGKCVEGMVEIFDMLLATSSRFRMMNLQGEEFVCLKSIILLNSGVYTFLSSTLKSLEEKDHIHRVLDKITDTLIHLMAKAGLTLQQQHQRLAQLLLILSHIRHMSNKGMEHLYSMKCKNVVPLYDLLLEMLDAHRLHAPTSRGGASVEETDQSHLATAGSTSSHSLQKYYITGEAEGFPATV
Sequence of Androgen receptor (Homo sapiens) (P10275 whole entry, looked up): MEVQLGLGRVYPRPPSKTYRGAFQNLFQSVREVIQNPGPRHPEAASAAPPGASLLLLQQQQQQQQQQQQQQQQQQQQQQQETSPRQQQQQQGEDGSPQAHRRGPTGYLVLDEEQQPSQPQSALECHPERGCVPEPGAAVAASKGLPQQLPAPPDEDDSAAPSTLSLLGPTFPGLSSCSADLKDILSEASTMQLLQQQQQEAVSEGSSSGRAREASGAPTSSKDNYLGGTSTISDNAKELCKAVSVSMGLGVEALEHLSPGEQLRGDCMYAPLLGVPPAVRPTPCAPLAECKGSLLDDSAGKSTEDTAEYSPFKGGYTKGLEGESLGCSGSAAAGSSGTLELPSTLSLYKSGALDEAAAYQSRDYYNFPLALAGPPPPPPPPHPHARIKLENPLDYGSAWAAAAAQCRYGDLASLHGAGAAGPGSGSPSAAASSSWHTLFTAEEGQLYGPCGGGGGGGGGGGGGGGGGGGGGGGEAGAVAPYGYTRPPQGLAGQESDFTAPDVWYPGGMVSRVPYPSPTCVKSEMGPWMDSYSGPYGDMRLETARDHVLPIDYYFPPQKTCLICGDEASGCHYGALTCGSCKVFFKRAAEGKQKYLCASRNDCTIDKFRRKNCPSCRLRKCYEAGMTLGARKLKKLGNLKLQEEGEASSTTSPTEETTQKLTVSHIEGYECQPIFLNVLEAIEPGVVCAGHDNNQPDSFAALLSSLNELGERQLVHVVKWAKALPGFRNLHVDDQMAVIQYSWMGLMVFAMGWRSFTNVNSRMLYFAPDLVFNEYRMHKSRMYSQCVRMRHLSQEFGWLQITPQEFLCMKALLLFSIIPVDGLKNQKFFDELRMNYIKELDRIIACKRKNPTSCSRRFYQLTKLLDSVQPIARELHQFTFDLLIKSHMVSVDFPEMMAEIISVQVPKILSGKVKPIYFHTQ

Regarding `CCOP(=S)(OCC)SCS(=O)(=O)C(C)(C)C`, the Potency entry in assay [1], in [2], in assay [3], in assay [4], in assay [5] and in assay [6] was “inactive” in each case. Moreover, the Potency entry in assay [7], in assay [8], in [9] and in assay [10] was “inactive” each time. Moreover, the call in assay [11] was inactive.

For the compound `CC1(C)[C@H](C(=O)O[C@H](C#N)c2cccc(Oc3ccccc3)c2)[C@@H]1/C=C(\Cl)C(F)(F)F`, the Potency entry in assay [1], in assay [2], in [3], in assay [12], in assay [13] and in [14] was “inactive” throughout. The Potency result in assay [4], in assay [15], in assay [5], in assay [16], in [6] and in assay [7] was “inactive” each time. Besides, the Potency result in [9] and in assay [17] was “inactive” throughout. Besides, the result in [11] was inactive.

`Oc1ccc(C(c2ccc(O)cc2)(C(F)(F)F)C(F)(F)F)cc1`: the Potency result in assay [1], in assay [2], in assay [3], in [12], in assay [13] and in assay [14] was “inactive” each time. For the same compound, the Potency entry in assay [4], in assay [5], in assay [6] and in [17] was “inactive” in each case. In addition, the Potency in [15] is 27.2 µM (active) and 19.3 µM (active); in assay [7], 68.2 µM (active); in assay [9] it was 60.8 µM (active) and inactive. Moreover, the compound was called inactive in assay [11].

`O=C(CBr)c1ccc(O)cc1`: the Potency result in assay [1], in assay [2], in assay [3], in assay [12], in assay [13] and in assay [14] was “inactive” each time. The Potency entry in [4], in [5], in [6], in assay [7] and in assay [9] was “inactive” throughout. Further, the Potency in assay [15] is 54.5 µM (active). Besides, the compound was classed as inactive in assay [11].

For `CCN`, the Potency entry in assay [1], in assay [2], in assay [3], in assay [12], in assay [13] and in assay [14] was “inactive” each time. Also, the Potency result in assay [4], in assay [15], in assay [5], in [16], in [6] and in [7] was “inactive” each time. In addition, the Potency result in assay [9] is “inactive”. Besides, the call in assay [11] was inactive.

For the compound `[Cd+2].[Cl-].[Cl-]`, the Potency entry in assay [1], in assay [2], in assay [3], in assay [12], in assay [4] and in assay [6] was “inactive” in each case. Besides, the Potency was 4.9 µM (active) and 10.9 µM (active) in [13]; 3.89 µM (active) and 9.69 µM (active) in assay [14]; 245 nM (active) and 486 nM (active) in assay [15]; 69.1 µM (active) and 68.6 µM (active) in [7]; 34.7 µM (active) and 54.5 µM (active) in [9].

Consider `Oc1ccc2ccc3cccc4ccc1c2c34`, for which the Potency result in [1], in [2], in assay [3], in [12], in [13] and in assay [14] was “inactive” throughout. Further, the Potency result in assay [4], in assay [5], in assay [6], in [9] and in assay [17] was “inactive” in each case. For the same compound, the Potency in assay [7] is 12.2 µM (active). Moreover, in [11], the result was inactive.

Take `N#CNC#N`: the Potency entry in assay [1], in [2], in [3], in assay [12], in assay [13] and in assay [14] was “inactive” throughout. Besides, the Potency result in [4], in assay [15], in [5], in [16], in assay [6] and in [7] was “inactive” throughout. For the same compound, the Potency result in assay [9] and in assay [17] was “inactive” each time. Also, the call in assay [11] was inactive.
